Assay results: the supplement of paper PMC12494721
Structures can show the parent of a compound that is named as a salt.

Assays:
Conditions in all cases: incubation time: 27 h, anaerobic, 37 °C;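 for the amine columns active = adjusted P below 0.05 in both replicates with a change the same way and a mean fold change under 0.8 or over 1.25; inactive = the rest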
[1] = system: Clostridium sporogenes DSM 1664; experiment: growth (OD595) fold change vs plate DMSO controls (fold change (ratio)); higher = more growth
Method in brief: (§1)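 Anaerobic mGAM cultures in 96-well plates were grown for 27 h at 37 °C, and absorbance was then read at 595 nm. After blank and compound background correction with 20 µM compound solutions in water, a calibration factor of 5 gave OD. Growth is the fold change relative to the median of each plate's DMSO controls. Values are means of 2 biological replicates, with fold changes above 1.5 set to NA.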

[2] = system: Escherichia coli IAI1; experiment: as above
Method in brief: as §1

[3] = system: Klebsiella aerogenes DSM 30053; experiment: as above
Method in brief: as §1

[4] = system: Ruminococcus gnavus DSM 108212; experiment: as above
Method in brief: as §1

[5] = system: Klebsiella aerogenes DSM 30053; experiment: fold change of Histamine concentration vs plate DMSO controls (fold change (ratio)); higher = more amine produced, active = hit call of the paper (significant change in both replicates, either direction)
Method in brief: (§2)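 Amines were quantified by LC–triple-quadrupole MS in dynamic MRM mode against external calibration curves, with drift correction within each batch. The samples were whole anaerobic mGAM cultures of four gut bacterial strains, grown for 27 h at 37 °C in 80 µL wells and extracted with cold acetonitrile/methanol with 0.1% formic acid, then centrifuged. Values are reported as fold change over DMSO controls on the same plate. The mean of 2 biological replicates is given.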

[6] = system: Clostridium sporogenes DSM 1664; experiment: fold change of Tryptamine concentration vs plate DMSO controls (fold change (ratio)); higher = more amine produced, active = hit call of the paper (significant change in both replicates, either direction)
Method in brief: as §2

[7] = system: Ruminococcus gnavus DSM 108212; experiment: as above
Method in brief: as §2

[8] = system: Escherichia coli IAI1; experiment: fold change of Putrescine concentration vs plate DMSO controls (fold change (ratio)); higher = more amine produced, active = hit call of the paper (significant change in both replicates, either direction)
Method in brief: as §2

[9] = system: Klebsiella aerogenes DSM 30053; experiment: as above
Method in brief: as §2

[10] = system: Escherichia coli IAI1; experiment: fold change of Cadaverine concentration vs plate DMSO controls (fold change (ratio)); higher = more amine produced, active = hit call of the paper (significant change in both replicates, either direction)
Method in brief: as §2

[11] = system: Klebsiella aerogenes DSM 30053; experiment: as above
Method in brief: as §2

[12] = system: Ruminococcus gnavus DSM 108212; experiment: fold change of 2-Phenylethylamine concentration vs plate DMSO controls (fold change (ratio)); higher = more amine produced, active = hit call of the paper (significant change in both replicates, either direction)
Method in brief: as §2

Compound | growth [1] | growth [2] | growth [3] | growth [4] | fold change of Histamine concentration [5] | fold change of Tryptamine concentration [6] | fold change of Tryptamine concentration [7] | fold change of Putrescine concentration [8] | fold change of Putrescine concentration [9] | fold change of Cadaverine concentration [10] | fold change of Cadaverine concentration [11] | fold change of 2-Phenylethylamine concentration [12]
CCCCOCCOCCOCc1cc2c(cc1CCC)OCO2 (20 µM) | 1.07 | 1.02 | 1.03 | 1.09 | 0.98 (inactive) | 1.03 (inactive) | 1.04 (inactive) | 1 (inactive) | 1 (inactive) | 1.02 (inactive) | 1 (inactive) | 1.06 (inactive)
O=c1oc2ccccc2c(O)c1Cc1c(O)c2ccccc2oc1=O [Dicumarol] (20 µM) | 0.886 | 0.961 | 1.04 | 0.883 | 1 (inactive) | 0.989 (inactive) | 0.949 (inactive) | 0.993 (inactive) | 1 (inactive) | 1.01 (inactive) | 1.01 (inactive) | 1.02 (inactive)
O=C(NCCO[N+](=O)[O-])c1cccnc1 [Nicorandil] (20 µM) | 1.03 | 0.985 | 0.928 | 1.35 | 1.06 (inactive) | 1.04 (inactive) | 1.03 (inactive) | 1.05 (inactive) | 1.03 (inactive) | 0.981 (inactive) | 1 (inactive) | 1 (inactive)
C[C@]12CC[C@@H]3c4ccc(OS(=O)(=O)O)cc4CC[C@H]3[C@@H]1CCC2=O [Estropipate piperazine salt] (20 µM) | 1.04 | 1.01 | 1.01 | 1.21 | 0.996 (inactive) | 0.974 (inactive) | 0.96 (inactive) | 1.04 (inactive) | 0.985 (inactive) | 0.947 (inactive) | 0.993 (inactive) | 0.89 (inactive)
CN[C@@H]1[C@@H](O)[C@@H](O[C@@H]2[C@@H](O)[C@H](O[C@H]3OC(CN)=CC[C@H]3N)[C@@H](N)C[C@H]2N)OC[C@]1(C)O [Sisomicin sulfate] (20 µM) | 0.97 | 0.99 | 0.992 | 0.942 | 0.971 (inactive) | 0.984 (inactive) | 1.02 (inactive) | 1 (inactive) | 0.998 (inactive) | 0.996 (inactive) | 1 (inactive) | 1.04 (inactive)
Cc1cc(=O)n(-c2ccccc2)n1C [Antipyrine] (20 µM) | 1.04 | 0.959 | 1.03 | 0.869 | 0.98 (inactive) | 1.03 (inactive) | 1.01 (inactive) | 0.999 (inactive) | 1 (inactive) | 1.01 (inactive) | 0.999 (inactive) | 1.02 (inactive)
C[C@H](CCC(=O)O)[C@H]1CC[C@H]2[C@@H]3C(=O)C[C@@H]4CC(=O)CC[C@]4(C)[C@H]3CC(=O)[C@]12C [Dehydrocholic acid] (20 µM) | 0.917 | 0.968 | 0.94 | 0.872 | 1.02 (inactive) | 0.96 (inactive) | 0.987 (inactive) | 0.975 (inactive) | 1.01 (inactive) | 0.982 (inactive) | 1.01 (inactive) | 0.859 (inactive)
OCc1cc(C(O)CNCCCCCCOCCCCc2ccccc2)ccc1O (centres undefined) [Salmeterol] (20 µM) | 1.17 | 1.02 | 1 | 0.975 | 1.04 (inactive) | 1.04 (inactive) | 0.936 (inactive) | 1.07 (inactive) | 0.975 (inactive) | 1.02 (inactive) | 0.986 (inactive) | 0.981 (inactive)
C/C(=C1\CCOC(=O)S1)N(C=O)Cc1cnc(C)nc1N [Cycotiamine] (20 µM) | 0.964 | 0.988 | 0.991 | 1.01 | 1.01 (inactive) | 1.02 (inactive) | 1.03 (inactive) | 0.971 (inactive) | 1.01 (inactive) | 1.01 (inactive) | 0.999 (inactive) | 1.06 (inactive)
c1cnc(N2CCN(Cc3ccc4c(c3)OCO4)CC2)nc1 [Piribedil] (20 µM) | 0.986 | 1 | 1.07 | 0.998 | 0.934 (inactive) | 1.18 (inactive) | 1.02 (inactive) | 1.03 (inactive) | 0.971 (inactive) | 0.962 (inactive) | 0.996 (inactive) | 0.991 (inactive)
OC(CNCC(O)C1CCc2cc(F)ccc2O1)C1CCc2cc(F)ccc2O1 (centres undefined) [Nebivolol hydrochloride] (20 µM) | 1.15 | 0.992 | 0.992 | 0.785 | 1.03 (inactive) | 0.94 (inactive) | 0.882 (inactive) | 1.03 (inactive) | 1.01 (inactive) | 0.955 (inactive) | 0.998 (inactive) | 0.879 (inactive)
CCCCC(=O)N(Cc1ccc(-c2ccccc2-c2nnn[nH]2)cc1)[C@H](C(=O)O)C(C)C [Valsartan] (20 µM) | 1.14 | 1.19 | 1.08 | 1.06 | 0.913 (inactive) | 1.05 (inactive) | 1.07 (inactive) | 1.17 (inactive) | 0.951 (inactive) | 0.941 (inactive) | 1.05 (inactive) | 1.12 (inactive)
CC[C@H]1OC(=O)[C@H](C)[C@@H](O[C@H]2C[C@@](C)(OC)[C@@H](O)[C@H](C)O2)[C@H](C)[C@@H](O[C@@H]2O[C@H](C)C[C@H](N(C)C)[C@H]2O)[C@](C)(O)C[C@@H](C)CN(C)[C@H](C)[C@@H](O)[C@]1(C)O [Azithromycin] (20 µM) | 0 | 0.212 | 0.39 | 0.162 | 0.0612 (active) | 0.0425 (active) | 0.0983 (active) | 0.366 (inactive) | 0.425 (active) | 0.633 (active) | 0.99 (inactive) | 0.115 (active)
CCCCCCCN(CC)CCCC(O)c1ccc(NS(C)(=O)=O)cc1 (centres undefined) [Ibutilide fumarate] (20 µM) | 1.13 | 1.12 | 1.09 | 1.08 | 0.925 (inactive) | 0.904 (inactive) | 0.952 (inactive) | 1.03 (inactive) | 0.989 (inactive) | 1.02 (inactive) | 1.01 (inactive) | 0.903 (inactive)
CC(=O)N(O)CCCCCNC(=O)CCC(=O)N(O)CCCCCNC(=O)CCC(=O)N(O)CCCCCN [Deferoxamine mesylate] (20 µM) | 0.934 | 0.997 | 0.996 | 1.06 | 0.926 (inactive) | 1.04 (inactive) | 1.18 (inactive) | 0.952 (inactive) | 0.951 (inactive) | 0.996 (inactive) | 1.03 (inactive) | 1.29 (inactive)
Cc1cccc(C)c1NC(=O)CC12CCCN1CCC2 [Pilsicainide Hydrochloride] (20 µM) | 0.937 | 1.04 | 1.01 | 1.04 | 0.986 (inactive) | 0.995 (inactive) | 1.05 (inactive) | 1.05 (inactive) | 0.984 (inactive) | 1.03 (inactive) | 0.98 (inactive) | 1.06 (inactive)
c1ccc2c(c1)Cc1ccccc1-2 [Fluorene] (20 µM) | 1 | 1.04 | 1.07 | 1.09 | 0.932 (inactive) | 0.97 (inactive) | 1 (inactive) | 1.05 (inactive) | 1.02 (inactive) | 0.914 (inactive) | 1.02 (inactive) | 0.967 (inactive)
Cc1ccnc(NS(=O)(=O)c2ccc(N)cc2)n1 [Sulfamerazine] (20 µM) | 0.951 | 1.06 | 1.07 | 1.06 | 0.995 (inactive) | 0.975 (inactive) | 0.995 (inactive) | 1 (inactive) | 0.999 (inactive) | 1.01 (inactive) | 1.02 (inactive) | 0.97 (inactive)
CC(C)(c1ccc(O)cc1)c1ccc(O)cc1 [Bisphenol A] (20 µM) | 0.972 | 1.04 | 1 | 0.996 | 1.01 (inactive) | 0.959 (inactive) | 0.976 (inactive) | 0.981 (inactive) | 0.988 (inactive) | 0.991 (inactive) | 0.985 (inactive) | 0.942 (inactive)
CC(=O)OCC(=O)[C@@]12OC(C)(C)O[C@@H]1C[C@H]1[C@@H]3C[C@H](F)C4=CC(=O)C=C[C@]4(C)[C@@]3(F)[C@@H](O)C[C@@]12C [Fluocinonide] (20 µM) | 0.81 | 0.961 | 0.997 | 0.976 | 1 (inactive) | 1.07 (inactive) | 0.936 (inactive) | 0.978 (inactive) | 1 (inactive) | 0.972 (inactive) | 0.988 (inactive) | 0.911 (inactive)
CO[C@@]1(NC(=O)Cc2cccs2)C(=O)N2C(C(=O)O)=C(COC(N)=O)CS[C@@H]21 [Cefoxitin sodium salt] (20 µM) | 0 | 0.00646 | 1.45 | 0 | 1.21 (inactive) | 0.0449 (active) | 0.0768 (active) | 0.153 (active) | 1.09 (inactive) | 0.623 (active) | 1.11 (inactive) | 0.0566 (active)
Cc1ncc([N+](=O)[O-])n1CC(C)O (centres undefined) [Secnidazole] (20 µM) | 0 | 1.07 | 1.02 | 0.0442 | 0.824 (inactive) | 0.0346 (active) | 0.041 (active) | 0.978 (inactive) | 1.03 (inactive) | 0.987 (inactive) | 1.02 (inactive) | 0.0431 (active)
